Compound activity as filed in PubChem BioAssay.
Rows were chosen to be rich in hits. Some 6.5% of all compounds tested hit in one or more screens of this group.
VACV mCherry inh – qHTS for Stage-Specific Inhibitors of Vaccinia Orthopoxvirus: mCherry Reporter Primary qHTS | 310,000 tested, 0.63% active | Vaccinia virus mCherry reporter infection, fluorescence | Potency, µM (highest dose often 36.5 µM), without a hit: top-dose activity change, negative = inhibition, usual class: inhibitors; calls by dose curve; tested in A549 cells; further: potency means the concentration at half of the fitted maximal effect; nearly all actives have a fitted effect of over 35% in size
FMDV inh – High Throughput Screening for Foot and Mouth Disease Virus Antivirals | FMDV antiviral cell-based qHTS | Potency, µM (doses to about 57.9 µM), without a hit: at the top dose activity change, negative = inhibition, hits mostly inhibitors | 410,000 tested, 1.2% active; calls by dose curve; tested in HEK293T cells; further: read-out not given here; potency means the concentration at half of the fitted maximal effect; nearly all actives have a fitted effect of over 45% in size
Lassa entry inh – qHTS for Inhibitors of binding or entry into cells for Lassa Virus. Lassa virus pseudotype entry inhibition, cell reporter. Potency, µM (top dose mostly 37.9 µM), for inactives: at the highest dose activity change, negative = inhibition, usual class: inhibitors. 300,000 tested, 1.2% active; calls by dose curve; tested in HEK293 cells; further: potency means the concentration at half of the fitted maximal effect; nearly all actives have a fitted effect of over 50% in size
VACV Venus inh – qHTS for Stage-Specific Inhibitors of Vaccinia Orthopoxvirus: Venus Reporter Primary qHTS | Vaccinia virus Venus reporter expression, fluorescence | AID 720580, 2013 | 330,000 tested, 0.46% active | Potency, µM (series often up to 36.5 µM), for inactives: at the highest dose activity change, negative = inhibition, usual class: inhibitors; calls by dose curve; tested in A549 cells; further: potency means the concentration at half of the fitted maximal effect; nearly all actives have a fitted effect of over 30% in size
HCMV antiviral – qHTS Assay for inhibitors of the human cytomegalovirus (HCMV) | AID 1259415, 2018 | HFF cells, HCMV-luciferase reporter, 72 h; hits give low values | 410,000 tested, 4.5% active | activity change, negative = inhibition, % at 57.5 µM; in the data active means activity change below about -60%; inconclusive means no clear call, values can overlap the other calls; inactive means above about -39%
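After 16 h attachment at 37C, HFF cells received test compound and HCMV-luciferase (1 PFU/cell); reporter luminescence read 72 h later, data normalized against buffer-only and known inhibitor Salinomycin.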
Marburg entry inh – qHTS for inhibitors of binding or entry into cells for Marburg Virus; Marburg virus pseudotyped entry inhibition, cell reporter; Potency, µM (doses to about 37.8 µM), for the others: at the highest dose activity change, negative = inhibition, hits mostly inhibitors; 300,000 tested, 1.8% active; calls by dose curve; tested in HEK293 cells; further: potency means the concentration at half of the fitted maximal effect
Active calls of the source: *; i = inactive; ? = inconclusive; / = not tested or not shown; [ ] = dose if it differs, or a comment. On the % scale 0 is the no-effect control and ±100 the full control effect.

SMILES	VACV mCherry inh	FMDV inh	Lassa entry inh	VACV Venus inh	HCMV antiviral	Marburg entry inh
Cc1c2cnn(CC(=O)NCc3ccc(F)cc3)c(=O)c2c(C)n1Cc1ccccc1Cl	-12.7%	-20.2%	-10.8%[46.1 µM]	-13.6%	-23.5	-6.2%[46.1 µM]
CCOC(=O)C1=CCN(S(=O)(=O)c2cccc(Cl)c2)C1c1ccc(Cl)cc1 (configuration not stated)	/	/	/	/	-19.6	/
CC(C)CNC(=O)c1c(N)n(Cc2ccc3c(c2)OCO3)c2nc3ccccc3nc12	/	-17.3%	-4.3%	/	-80.2*	?
Cc1nc2ccc(S(=O)(=O)CCC(=O)NCc3ccc(Cl)cc3)cc2s1	/	/	/	/	-7.1	/
C[C@@H](CN(C)C)CN1c2ccccc2CCc2ccccc21	/	/	/	/	/	13µM*
CCOCc1cc(CN2CCN(c3cccc(C(F)(F)F)c3)CC2)c(O)c2ncccc12	?	?	?	-18.6%[7.34 µM]	-99.6*	?
CNc1nc(Cl)nc2ncn(C)c12	-9.6%	-3.3%	22.5%	-4.4%	-32.4	24.0%
O=C(Nc1cccc(N2CCC(NCc3cnn(-c4cccc(F)c4)c3)CC2)c1)c1ccncc1	-22.6%	-29.8%	/	-3.0%	/	/
CN(C)c1ccc(CNC(=O)c2cnc(N3CCNC3=O)s2)cc1	/	/	/	/	8.5	/
O=C(Cn1c(=O)n(CCc2ccccc2)c(=O)c2cccnc21)Nc1ccc(F)cc1	-13.4%	-9.6%	/	4.7%	34.6	-15.5%[46.1 µM]
COc1ccc(/C=C/C(=O)Nc2ccc(-c3nnc4n3CCCCC4)cc2)c(OC)c1	13.0%	-28.6%	-1.9%	-26.8%	-74.1*	8.0%
Cc1cccc(OCc2ccc(-c3nc(C#N)c(NCCN(C)C)o3)o2)c1	i	-12.5%	13.1%[46.1 µM]	-25.3%	38.0	?
C/C(=N\NC(=O)c1ccc(O)cc1)c1ccc2c(c1)Nc1ccccc1S2	-22.5%	0.0%	-12.9%[46.1 µM]	?	-29.4	?
COc1cccc(OC)c1-c1cc(CCCc2cc(-c3c(OC)cccc3OC)nc3ccccc23)c2ccccc2n1	10µM*	/	/	?	/	/
CC=C[C@@H]1Oc2ccc(OC)cc2N2C(=O)[C@H](C)[C@@H](OCOC)[C@H]12	/	/	/	/	/	-22.7%[14.2 µM]
COC(=O)c1cccc(NC(=O)Nc2ccc(Cl)cc2)c1	1.5%	5.1%	-26.7%	-3.2%	-67.0*	?
O=C(/C=C/c1ccccc1Cl)Nc1ccccc1	i	-15.6%	?	-20.9%	130.6	10µM*
Cc1ccc(/C=C2\SC(=S)N(CCC(=O)N3CCCCC3)C2=O)cc1	-13.5%	4.8%	9.7%	2.0%	5.6	-3.6%[46.1 µM]
O=C(Nc1ccncc1)Nc1ccc(Cl)cc1	i	6.8%	5.1%[46.1 µM]	-14.6%	-72.2*	3.5%[46.1 µM]
C(=C\c1nc2ccccc2o1)/c1ccc2c(c1)OCO2	-17.0%	/	/	-18.3%	/	/
CCc1ccc(NC(=O)c2ccc(CNS(=O)(=O)c3ccc4c(c3)C(C)(C)C(=O)N4C)cc2)cc1	-15.5%	?	-17.0%[46.1 µM]	-14.1%	?	/
Brc1ccc(-c2nnc3c4ccccc4nc(N4CCOCC4)n23)cc1	-0.2%	-10.4%	23.9%	-2.5%	-21.5	17.5%
CC12CCC(C(=O)N(CCCN3CCN(Cc4ccccc4)CC3)C1=O)C2(C)C (configuration not stated)	-1.6%	-20.6%	16.8%	0.7%	-90.3*	?
COc1ccc(NC(=O)c2sc3nc4c(cc3c2N)CN(Cc2ccccc2)CC4)cc1	-6.8%	-6.8%	4.9%[46.1 µM]	-3.3%	2.6	?
O=C(Cn1c(=O)oc2ccccc21)N(Cc1ccccc1)C1CCS(=O)(=O)C1 (configuration not stated)	-10.4%	-14.5%	4.1%	-9.0%	-100.5*	-9.0%
SMILES	VACV mCherry inh	FMDV inh	Lassa entry inh	VACV Venus inh	HCMV antiviral	Marburg entry inh
CCOC(=O)N1CCN(C(=O)CN(Cc2ccc(Cl)cc2)S(=O)(=O)c2ccc(C)cc2)CC1	/	?	8.2µM*	/	-38.0	-22.6%
CCOC(=O)[C@]12Cc3cc(OC)ccc3[C@H]1N(CCC(=O)OC)C(=O)c1cc(OC)ccc12	-5.5%	20µM*	/	-14.8%	-107.4*	/
CCn1cc[n+](C)c1P(c1ccccc1)c1ccccc1	/	?	/	/	-76.2*	/
O=C(Cn1c(=O)c2cccn2c2ccccc21)NCc1cccc(F)c1	i	6.4%	2.4%[46.1 µM]	-10.6%	?	0.5%[46.1 µM]
CCOc1ccccc1NC(=O)CN(c1ccc(OC)cc1OC)S(=O)(=O)c1ccccc1[N+](=O)[O-]	?	13.3%	0.8%[46.1 µM]	-21.2%	?	10µM*
CO[C@H]1C=C2CCN(C)[C@H]2C2c3cc4c(cc3C(=O)O[C@@H]21)OCO4 (some centres not stated)	-1.2%	12.4%	/	-11.3%	-63.3*	/
O=C(C[n+]1ccncc1)c1cccc([N+](=O)[O-])c1	i	/	/	-12.4%	/	/
COc1ccc(C(=O)Cn2c(C)nc([N+](=O)[O-])c2Br)cc1	3.55µM*	?	-11.1%	7.94µM*	13.3	-1.0%
COc1cccc(CNC(=O)CSc2ncc3c(n2)-c2cc(Cl)ccc2N(C)S3(=O)=O)c1	-16.9%	-26.4%	-3.7%[46.1 µM]	-3.1%	-2.5	/
CC(C)(C)OC(=O)CC[C@@H](C(=O)NCCCCCCCCCCC(=O)N1CCN(C(=O)OC(C)(C)C)CC1)n1cc(CCCCCNC(=O)OC(C)(C)C)nn1	-18.7%	0.0%	/	?	-14.3	/
Clc1ccc(-c2nnc3c4ccccc4nc(N4CCOCC4)n23)cc1Cl	14.7%	-21.4%	-0.1%	-23.1%	-89.7*	?
Cc1ccc(C2c3[nH]c4ccccc4c3CCN2C(=O)CCc2ccccc2)cc1 (configuration not stated)	-24.3%	-5.0%	3.16µM*	-3.2%	-86.0*	/
Cc1cc([N+](=O)[O-])c2[nH]c(C(=O)N/N=C/c3ccccc3C(=O)O)c(-c3ccccc3)c2c1	/	-4.9%	-7.1%	/	-80.2*	-13.6%
O=[N+]([O-])c1cc2c(ccc3occc32)o1	/	/	/	/	-72.8*	/
Cc1ccc(-c2nc(N/N=C/c3ccncc3)c3ccccc3n2)cc1	-6.8%	1µM*	?	-8.2%	99.6	2.91µM*
CC(C)(C)OC(=O)NCCCCCc1cn([C@@H](CO)C(=O)NCCCCCCCCCCC(=O)N2CCN(C(=O)OC(C)(C)C)CC2)nn1	?	7.08µM*	/	?	-95.3*	/
Cc1n[nH]c2c([N+](=O)[O-])c(=O)[nH]c(=O)n12	-8.2%	2.0%	16.9%	-6.3%	-70.7*	?
O=C(CCl)N(c1ccccc1)C1CCS(=O)(=O)C1 (configuration not stated)	10µM*	?	?	11.2µM*	-102.6*	?
CCSc1nnc2c(n1)OC(c1ccc(OC)cc1OC)N(C(C)=O)c1ccccc1-2 (configuration not stated)	-6.7%	6.3%	-26.7%[46.1 µM]	8.7%	-63.5*	-7.0%[46.1 µM]
O=C(c1ccc([N+](=O)[O-])s1)N1CCN(c2ccccn2)CC1	?	-5.5%	0.0%	?	-61.1*	0.5%[46.1 µM]
CCc1nnc(SCc2nc(-c3ccccc3)oc2C)c2cc3sccc3n12	-14.8%	12.4%	-4.7%[46.1 µM]	-8.3%	-0.9	/
COCCCNC(NC(=O)c1ccc(Br)cc1)C(Cl)(Cl)Cl (configuration not stated)	-19.8%	0.0%	11.3%	-15.5%	-65.7*	5.8%
O=C1CC(c2ccc3c(c2)OCO3)Sc2nc3ccccc3n21 (configuration not stated)	i	17.8µM*	?	-1.1%	?	?
COC(=O)c1c(NC(=O)c2ccc(C(=O)c3ccccc3)cc2)sc2c1CC(C)(C)NC2(C)C	-24.9%	-13.1%	/	?	-14.0	/
